The text below walks through data of PubChem BioAssay AID1359 (The Scripps Research Institute Molecular Screening Center, 2008).

About 970 (0.44%) of roughly 220,000 compounds were called active. Cut-off read from the data, not from the text of the source: active = activation above about 27%; inactive = the rest. What follows is part of a selection rich in actives, with near analogues and random picks from the rest.

Chain of Neuropeptide Y receptor type 2 (Homo sapiens) (P49146 whole entry, looked up): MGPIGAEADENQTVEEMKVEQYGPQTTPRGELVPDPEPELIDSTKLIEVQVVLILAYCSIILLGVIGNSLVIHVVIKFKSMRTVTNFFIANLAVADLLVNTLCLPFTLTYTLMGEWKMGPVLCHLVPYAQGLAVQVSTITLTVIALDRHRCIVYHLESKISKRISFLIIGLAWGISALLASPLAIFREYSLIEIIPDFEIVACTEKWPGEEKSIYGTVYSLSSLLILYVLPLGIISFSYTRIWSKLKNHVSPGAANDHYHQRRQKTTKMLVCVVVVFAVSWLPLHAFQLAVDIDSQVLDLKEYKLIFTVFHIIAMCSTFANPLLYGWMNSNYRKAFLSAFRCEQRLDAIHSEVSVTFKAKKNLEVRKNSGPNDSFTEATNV

This assay has as its target Neuropeptide Y receptor type 2 (Homo sapiens) (UniProt P49146). In words: NPY-Y2 potentiators or agonists, primary screen, cell-based (AID 1359).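 Note: cells stimulated with NPY near EC25 plus isoproterenol at EC100; 0% = vehicle plus submaximal agonist and 100% = vehicle plus saturating agonist.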 Particulars: cells expressing NPY-Y2, potentiator/agonist read-out; at 3.6 µM; active compounds read high.
With `COc1ccc(CC(=O)NCc2nnc(SCC(=O)Nc3ncc(C)s3)n2C)cc1`, the activation is -1.91% (inactive).
For the molecule `Cc1ccc(CCNC(=O)C2CCN(S(=O)(=O)N3CCCC3)CC2)cc1`, the activation was 104% (active).
Regarding `COc1ccc(NC(=O)c2cn(-c3ccccc3)nc2SC)cc1`, the activation was -16% (inactive).
As for `O=C1NC(c2ccc(-c3ccccc3[N+](=O)[O-])o2)C(C(=O)c2ccc(Cl)cc2)C(O)(C(F)(F)F)N1` (configuration not stated), the activation is 37.4% (active).
Consider `COc1ccc(OCc2cn3c(C)cc(C)nc3n2)cc1`, for which the activation is 1.94% (inactive).
With `Cc1ccccc1CSc1nnc(-c2ccccc2)c(=O)[nH]1`, the activation is -5.69% (inactive).
As to `Cc1ccc(CNC(=O)Cn2c(=O)c3sccc3n(Cc3cccc([N+](=O)[O-])c3)c2=O)cc1`, the activation is 5.29% (inactive).
As for `Cc1ccc(C)c2c1cc(C)c1nnc(SCC(=O)Nc3cccc(C(=O)O)c3)n12`, the activation is -10% (inactive).
Next, `C/C(=N/NC(=O)c1ccn(C)n1)c1ccncc1`: 9.5% (inactive).
Next, `CC1CCCCC1NC(=O)/C(C#N)=C/C=C/c1ccccc1[N+](=O)[O-]` (configuration not stated): -5.09% (inactive).
As to `Cc1coc2c(O)cc3c(c12)OC1(N2CCCCC2)C(=O)NCCCC31` (configuration not stated), the activation is 93% (active).
For the molecule `c1cnc(NC2C3CC4CC(C3)CC2C4)nc1` (configuration not stated), the activation was 2.83% (inactive).
For the molecule `COc1ccc2[nH]c(=S)cc(C)c2c1`, the activation is -28% (inactive).
Regarding `Cc1ccc(Nc2nc(CSc3nnc(-c4ccncc4)n3-c3ccccc3C)cs2)cc1`, the activation is 2.6% (inactive).
Consider `CN(C)c1ccc(CNC23CN4CN(CN(C4)C2)C3)cc1`, for which the activation is 8.96% (inactive).
Turning to `O=C(NCCc1ccccn1)c1cc(-c2ccc(Cl)cc2)nc2ccccc12`, the activation is -15.9% (inactive).
With `O=C(COC(=O)c1n[nH]c2ccccc12)NCc1ccccc1`, the activation was -3.06% (inactive).
Consider `COc1ccc(Cc2n[nH]c(=S)n2NC(=O)Nc2ccc(C)cc2)cc1`, for which the activation is 7.41% (inactive).
In the case of `O=C(NCc1ccccc1)c1ccc(S(=O)(=O)Nc2cccc(C(F)(F)F)c2)cc1`, the activation is 47.4% (active).
Regarding `O=[N+]([O-])c1cccc(C2=NCCS2)c1`, the activation is 5.16% (inactive).
`Cc1c(S(=O)(=O)NCc2ccccc2)c(=O)n(C)c(=O)n1C`: the activation is -20.2% (inactive).
On to `O=C(CCn1nnc2ccccc2c1=O)N[C@@H](Cc1c[nH]c2ccccc12)C(=O)O`, for which the activation was 13.2% (inactive).
Next, `C=Cn1c(C(=O)O)ccc1-c1ccc(OC)cc1`: -9.57% (inactive).
Take `CCOc1cc(/C=N/NC(=O)OC)ccc1OCCSc1ccc(Cl)cc1`: the activation is 3.6% (inactive).
`CC(=O)C1C(c2cccc(Oc3ccccc3)c2)NC(=O)NC1(O)C(F)(F)F` (configuration not stated): the activation is 6.91% (inactive).
With `Cc1cccc(OCC(O)CN2CCN(CCN3C(=O)c4cccc5cccc(c45)C3=O)CC2)c1C` (configuration not stated), the activation was 30.4% (inactive).
As to `Cc1cccc(C)c1NC(=O)C1(C)c2cccc[n+]2CC(=O)N1Cc1cccs1` (configuration not stated), the activation is -2.7% (inactive).
